PNC inhibitor = perinucleolar compartment assembly inhibition. activity change (PNC), negative = inhibition, % at 10 µM. PC3M PTB-GFP, PNC prevalence imaging, 16 h; hits give low values. 140,000 compounds, 3.1% hits;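 active = readout at or below -70, meaning at least 70% loss of cells showing the perinucleolar compartment, a nuclear body marking cancer cells; inconclusive = readout between -30 and a set limit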;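 also: plate controls were DMSO wells for no effect and camptothecin positive control wells for full effect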
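PC3M cells stably expressing PTB-GFP, 750–1000 cells/well, treated 16 h at 37 °C with compound (23 nl of library stock), in duplicate. After paraformaldehyde fixation and Hoechst stain, imaged at 20x; PNC prevalence scored by image analysis.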
HPGD block = inhibitors of human 15-hydroxyprostaglandin dehydrogenase (HPGD) | P15428 | AID 894 | purified HPGD, NADH fluorescence kinetic, PGE2 substrate | 150,000 compounds, 4.3% hits | Potency, µM, for the others: top-dose activity change, negative = inhibition, actives largely listed as inhibitors; active = well fitted inhibition curve with a large enough effect, not every such curve was filed as active; inconclusive = small, poorly fitted or top-dose-only effect, or another doubt; inactive = no such curve, though single readings can be large or run the other way; also: potency is read from the fitted curve at half-maximal effect
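NADH formation kinetics: reaction with 30 uM PGE2 and 1 mM NAD+ (final), 20 nM enzyme, Tris-HCl pH 8 with Tween 20, after 15 min compound preincubation at room temperature. Fluorescence change, last versus first of five reads.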
ALOX12 inhib = 12-hLO (ALOX12) enzyme inhibition | AID 1452 | P18054 | Potency, µM (highest dose often 57.1 µM), for inactives: top-dose activity change, negative = inhibition, usual class: inhibitors | 150,000 compounds, 0.12% hits | purified 12-hLO, xylenol orange hydroperoxide absorbance; also: potency is read from the fitted curve at half-maximal effect; nearly all actives have a fitted effect of over 55% in size
Target sequence (P18054 whole entry, looked up): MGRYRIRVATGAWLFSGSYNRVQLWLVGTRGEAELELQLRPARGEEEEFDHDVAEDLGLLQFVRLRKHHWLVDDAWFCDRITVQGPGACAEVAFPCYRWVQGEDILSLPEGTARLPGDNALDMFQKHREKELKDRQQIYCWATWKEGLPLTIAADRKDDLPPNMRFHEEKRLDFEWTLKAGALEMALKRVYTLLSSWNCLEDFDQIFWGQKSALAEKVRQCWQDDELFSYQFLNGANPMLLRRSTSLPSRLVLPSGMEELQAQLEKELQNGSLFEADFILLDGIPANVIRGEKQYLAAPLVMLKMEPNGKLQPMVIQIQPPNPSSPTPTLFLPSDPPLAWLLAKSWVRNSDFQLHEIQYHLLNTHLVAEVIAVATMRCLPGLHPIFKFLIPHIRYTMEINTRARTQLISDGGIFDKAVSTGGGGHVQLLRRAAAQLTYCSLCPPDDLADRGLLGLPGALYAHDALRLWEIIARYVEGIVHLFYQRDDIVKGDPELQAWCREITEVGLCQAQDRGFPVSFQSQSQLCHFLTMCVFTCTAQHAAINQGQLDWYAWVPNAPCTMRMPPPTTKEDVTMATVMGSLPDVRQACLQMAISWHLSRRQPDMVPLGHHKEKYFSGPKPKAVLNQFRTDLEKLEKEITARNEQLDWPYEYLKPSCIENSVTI
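Purified human 12hLO (150 nM final) was preincubated with compounds for 15 min at room temperature in 25 mM Hepes pH 7.0, 0.01% Triton X-100, then reacted with 40 uM arachidonic acid for 30 min. Hydroperoxide was detected with ferrous iron/xylenol orange.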
IMPase inh = membrane-permeable compound that blocks inositol monophosphatase; CHO-M1 cells, IP1 accumulation, HTRF TR-FRET ratio; inhibition (IP1 accumulation), % at 46.1 µM; 120,000 tested, under 10 active; AID 901; active = well fitted curve in the direction sought with a large enough effect in the signal ratio, not every such curve was filed as active; inconclusive = small, poorly fitted or top-dose-only effect, or a change in a side signal; inactive = no such curve, though single readings can be large or run the other way; the % refers to the signal ratio;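 also: cells stimulated with carbachol in lithium chloride buffer; plate controls were DMSO basal wells for no effect and reference inhibitor wells for full effect; higher means more IMPase inhibition seen as more IP1 and lower FRET ratio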
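Elevated IP1 in lysates lowers TR-FRET signal (665/620 ratio and 620 channel reported). Cells were CHO-M1, given carbachol (50 uM as added) plus 50mM LiCl, pH 7.4, 30 min, 37C; compounds titrated up to 46 uM; AC50 by Hill equation.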
ALOX15B inhib = inhibitors of human 15-lipoxygenase 2 (ALOX15B); O15296; purified 15hLO-2, xylenol orange hydroperoxide absorbance; Potency, µM (highest dose often 57.1 µM), without a hit: at the highest dose activity change, negative = inhibition, hits mostly inhibitors; 110,000 compounds, 0.56% hits; also: potency is read from the fitted curve at half-maximal effect; nearly all actives have a fitted effect of over 60% in size
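Screening format was qHTS against 50 nM purified 15hLO-2 in Hepes pH 7.5 with detergent. Activity follows hydroperoxide formation from 45 uM arachidonic acid, measured as 573:405 nm absorbance ratio of the ferric-xylenol orange complex.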
IMPase Li inh = membrane-permeable IMPase blocker, potentiated with lithium | CHO-M1 cells, IP1 TR-FRET (IP-One), carbachol + lithium | Potency, µM (series often up to 59.4 µM), inactives show at the highest dose activity, negative = IMPase inhibition, most hits filed as inhibitors | 210,000 compounds, 0.35% hits | AID 1457;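 also: IP1 builds up when IMPase is blocked and the TR-FRET signal falls; potency is read from the fitted curve at half-maximal effect; plate controls were basal vehicle for no effect and high inhibitor control for full effect; nearly all actives have a fitted effect of over 50% in size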
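CHO cells stably expressing M1 receptor (2000/well, cultured 16–30 h) treated 30 min at 37C with compound plus low lithium. Cytosolic IP1 by TR-FRET (665/620 ratio and 620 channel) after 10 min lysis; AC50 by Hill fit.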
Numbers without * were called inactive; [ ] = another dose, or the depositor's remark. Only some compounds are listed: those with a hit (about 5.4% of all), similar ones and a draw of the others. Unless noted, calls follow the shape of the dose curve; as a rule, active = well fitted curve in the direction sought with a large enough effect; inconclusive = small, poorly fitted or top-dose-only effect, or another doubt; inactive = no such curve, though single readings can be large; an effect the other way counts as inactive or inconclusive. Unless noted, % is scaled to controls: 0 for no effect and ±100 for the full control effect.

For c1ccc(CNc2cc(-c3ccoc3)ncn2)cc1 the results were ALOX15B inhib 49% and IMPase Li inh 13%.
`COc1ccc(NC(=O)C2C3C=CC(C3)C2C(=O)NCc2ccco2)cc1` (centres undefined) gave PNC inhibitor 11, HPGD block 25µM*, ALOX12 inhib -1%, IMPase inh 15, ALOX15B inhib -3% and IMPase Li inh 19%[38.3 µM].
CS(=O)(=O)c1ccc(Sc2nc3ccccc3s2)c([N+](=O)[O-])c1 was read as PNC inhibitor 16, HPGD block -7%, ALOX12 inhib 0%, IMPase inh 5 and IMPase Li inh -1%.
Cc1ccc(C(=O)Cn2c3c(sc2=N)CCCC3)cc1 was read as HPGD block -19%, ALOX12 inhib -19%, IMPase inh 7, ALOX15B inhib 14% and IMPase Li inh 28%.
For C/C(=N/OCC(=O)Nc1ccc(C)cc1C)c1cccs1 the results were PNC inhibitor 31, HPGD block 7.9µM*, ALOX12 inhib -1%, IMPase inh 0, ALOX15B inhib -11% and IMPase Li inh 21%[38.3 µM].
Cc1cc([N+](=O)[O-])nn1CC(=O)Nc1nccs1 was read as PNC inhibitor -89*, HPGD block -7%, ALOX12 inhib 3% and IMPase Li inh 3%.
For Cc1cccc(OCc2nc(C#N)c(NCc3ccccc3Cl)o2)c1 the results were IMPase inh -8.
`CN1CCN(C(=O)c2ccc(CN3CCOCC3)cc2)CC1` gave PNC inhibitor -93*, HPGD block -20%, ALOX12 inhib 7%, IMPase inh 1, ALOX15B inhib -11% and IMPase Li inh -16%[38.3 µM].
Cc1ccc(NC(=O)c2c(C)nn(-c3ccccc3)c2Cl)c(C)c1 was read as PNC inhibitor 37, HPGD block 14µM*, ALOX12 inhib -5%, IMPase inh -2, ALOX15B inhib 2% and IMPase Li inh 33%[38.3 µM].
`CC(=O)Nc1ccc(S(=O)(=O)Oc2ccc(C=O)cc2)cc1` gave PNC inhibitor 45, HPGD block -13%, ALOX12 inhib -3% and IMPase Li inh -2%.
For O=C(c1cc2ncc(Br)cn2n1)N1CCN(C(=O)c2ccco2)CC1 the results were PNC inhibitor -15, HPGD block -23%, ALOX12 inhib -6%, IMPase inh 4, ALOX15B inhib -6% and IMPase Li inh 3%[38.3 µM].
Screening COC(=O)C1(C(=O)OC)C[C@H]2CON=C2[C@H]1c1ccccc1 returned HPGD block -9%, ALOX12 inhib 1% and IMPase Li inh 9%.
For Cn1c(-c2c(N)n(C3CCCC3)c3nc4ccccc4nc23)nc2ccccc21 the results were PNC inhibitor -94*, HPGD block -11%, ALOX12 inhib -15%, IMPase inh -13, ALOX15B inhib 15% and IMPase Li inh -39%[38.3 µM].
CCOC(=O)c1[nH]c(COC(=O)C2CC(=O)N(Cc3ccccc3)C2)c(C(=O)OCC)c1C (centres undefined) was read as PNC inhibitor 41, HPGD block 28µM*, ALOX12 inhib -16%, IMPase inh 10, ALOX15B inhib -1% and IMPase Li inh 45%[38.3 µM].
Screening Cc1ccc(-n2ncc3c(NCC4CCCO4)ncnc32)c(C)c1 (centres undefined) returned PNC inhibitor 38, HPGD block 2.2µM*, ALOX12 inhib -1%, IMPase inh -11, ALOX15B inhib -10% and IMPase Li inh 27%[38.3 µM].
Screening Cc1cc(NC(=O)CCSc2nc(-c3ccco3)cc(C(F)(F)F)n2)no1 returned PNC inhibitor 13, HPGD block -6%, ALOX12 inhib 0%, IMPase inh 0, ALOX15B inhib -7% and IMPase Li inh 52%[38.3 µM].
For O=C(COc1ccccc1)NCCSCc1ccc(Cl)cc1 the results were PNC inhibitor -14, HPGD block -9%, ALOX12 inhib -2% and IMPase Li inh 4%.
`Cc1cccc(C)c1NC(=S)NC(C)CCc1ccccc1` (centres undefined) gave PNC inhibitor -82*, HPGD block -5%, ALOX12 inhib inconclusive, IMPase inh 9 and IMPase Li inh 17%.
For S=C1NC(c2ccccc2)=CC(c2ccccc2)N1 (centres undefined) the results were IMPase Li inh -1%.
Screening CCOc1ccc(S(=O)(=O)N(CC(=O)NCCSc2ccccc2)c2ccccc2)cc1 returned IMPase inh 1.
Screening NC(=O)Cc1ccc(C(=O)c2ccc(F)cc2)s1 returned IMPase Li inh -8%.
COc1cccc(-c2cncnc2N(C)Cc2ccco2)c1 was read as ALOX15B inhib -2% and IMPase Li inh 6%.
For Cc1ccccc1NC(=O)c1ccc(N(Cc2ccccc2)S(C)(=O)=O)cc1 the results were IMPase inh 2.
For CCCCOc1ccc(-c2c(C(=O)Nc3ccccc3)c(C)[nH]c(=S)c2C#N)cc1 the results were IMPase Li inh 8.9µM*.
`CC1CCN(c2nc3ccc(C(=O)N4CCN(Cc5ccc6c(c5)OCO6)CC4)cc3s2)CC1` gave PNC inhibitor -19, HPGD block 18µM*, ALOX12 inhib -5%, IMPase inh 24, ALOX15B inhib 33% and IMPase Li inh 18%[38.3 µM].
`O=C(CCN1C(=O)c2ccccc2C1=O)Nc1ccc2c(c1)OCCO2` gave PNC inhibitor -89*, HPGD block -14%, ALOX12 inhib 2%, IMPase inh 6, ALOX15B inhib -7% and IMPase Li inh 17%[38.3 µM].
Brc1ccc(-c2nn3c(-c4ccco4)nnc3s2)o1 was read as PNC inhibitor 14, HPGD block -13%, ALOX12 inhib -21%, IMPase inh inconclusive, ALOX15B inhib -11% and IMPase Li inh 11µM*.
Screening C[C@@]12CCC(=O)C=C1CC[C@H]1[C@@H]2[C@@H](O)C[C@]2(C)[C@@H]1CC[C@@]2(O)C(=O)CO returned ALOX12 inhib 5%[11.4 µM] and ALOX15B inhib 0%[11.4 µM].
CN1CCN(Cc2nc3cccc4c3c([n+]2[O-])-c2ccccc2-4)CC1 was read as HPGD block -9%, ALOX12 inhib 0%[11.4 µM], ALOX15B inhib 0%[11.4 µM] and IMPase Li inh 6%.
Screening O=C(Nc1ccc(N2CCOCC2)c(Cl)c1)c1ccc(Br)o1 returned PNC inhibitor -6, HPGD block 25µM*, ALOX12 inhib 0%, IMPase inh 10, ALOX15B inhib 9%[2.29 µM] and IMPase Li inh 33%[38.3 µM].
